Hits are enriched below; roughly 5.2% of the tested compounds scored in any of these assays.
Sfp PPTase inh: blocks B. subtilis Sfp PPTase activity | Q9F4F7 | Biochemical Sfp PPTase activity, qHTS | Potency, µM, for the others: largest response in the series, negative = inhibition, most hits filed as inhibitors | actives 3.5% (n = 310,000);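 note: the enzyme is Sfp with the accession as filed and its product quenches rhodamine fluorescence; potency is the fitted concentration of half-maximal effect; 0% = enzyme reaction without inhibitor and -100% = no enzyme wells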
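After 15 min at room temperature with compound, 15 nM Sfp received 5 uM rhodamine-CoA plus 12.5 uM BHQ-2-ybbR (50 mM Hepes pH 7.6, 10 mM MgCl2). Rate came from the fluorescence difference over 30 min, ex 525/em 598 nm.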
FBPA coupling cs: counter-screen for Giardia aldolase inhibitors: coupling enzyme system. actives 0.67% (n = 290,000). coupling enzyme system counterscreen, AmpLite Red fluorescence. AID 2472. activity change, negative = inhibition, % at 58.2 µM, hits read low; in the data active = activity change below about -30%
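First, compound is pin-transferred into glyceraldehyde-3-phosphate coupling-enzyme reagent at 57.5 uM final and held 10 min at RT. Next, substrate, coupling system and AmpLite Red are added. After 20 min RT, fluorescence (525/598 nm) is read.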
Tau fluor cs: counter-screen for tau fibril formation inhibitors; Potency, µM (top dose mostly 57.7 µM), without a hit: top-dose activity change, negative = decrease; actives 0.93% (n = 280,000); tau K18 P301L Alexa594 fluorescence, heparin fibrillization; AID 1463; note: potency is the fitted concentration of half-maximal effect; nearly all actives have a fitted effect of over 55% in size
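Human K18 P301L tau (15 uM unlabeled plus 0.24 uM Alexa 594-labeled, final) in 100 mM sodium acetate pH 7 was mixed with compound and 20 uM heparin and incubated 6 hr at 37 C.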
Tau FP inhib: blocks human tau fibril formation measured by polarization; actives 0.39% (n = 280,000); Potency, µM (titrated, usually from 57.7 µM), without a hit: at the top dose activity, negative = inhibition, hits mostly inhibitors; P10636; K18 P301L tau heparin fibrillization, Alexa594 FP, 6 h; AID 1468; note: potency is the fitted concentration of half-maximal effect; nearly all actives have a fitted effect of over 55% in size
Target sequence (P10636 561-689 P618L limits assumed): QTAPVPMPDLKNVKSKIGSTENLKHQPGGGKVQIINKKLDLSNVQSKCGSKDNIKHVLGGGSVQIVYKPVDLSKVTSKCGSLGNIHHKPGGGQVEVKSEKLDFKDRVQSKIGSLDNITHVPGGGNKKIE
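Heparin (20 uM) drove fibril formation of recombinant tau K18 P301L, 15 uM unlabeled with 0.24 uM Alexa 594 label, for 6 hr at 37 C in 100 mM sodium acetate pH 7. Fluorescence polarization (555/632 nm) read 1 hr after 30 uM ThT.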
Tau ThT inhib: blocks human tau fibril formation measured by thioflavin T; P10636; recombinant tau K18 P301L, heparin-induced fibrillization, ThT fluorescence; Potency, µM (top dose mostly 57.4 µM), inactives show at the highest dose activity, negative = inhibition, usual class: inhibitors; actives 2.1% (n = 270,000); note: potency is the fitted concentration of half-maximal effect; nearly all actives have a fitted effect of over 55% in size
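Fibril formation assay: tau K18 P301L at 15 uM with trace Alexa 594 label, heparin inducer 20 uM, pH 7 sodium acetate buffer, 37 C for 6 hr; endpoint ThT signal.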
Starred values were filed as active, the others as inactive; ? = inconclusive; · = not tested or not shown; ! = a repeat was not active; [ ] = remark or other dose. Unless noted, calls come from the whole dose curve; as a rule, active = well fitted curve in the direction sought with a large enough effect; inconclusive = small, poorly fitted or top-dose-only effect, or another doubt; inactive = no such curve, though single readings can be large; an effect the other way counts as inactive or inconclusive. Unless noted, % is set by controls: 0 for no effect and ±100 for the full control effect.

SMILES	Sfp PPTase inh	FBPA coupling cs	Tau fluor cs	Tau FP inhib	Tau ThT inhib
O=C1C(=O)c2cccc3cccc1c23	9.7%	5.8	-1.1%	10.0%	0.2%
CC(C)(C)NCC(O)c1cc(Cl)c(N)c(C(F)(F)F)c1 (centres undefined)	14.0%	·	·	·	·
c1ccc(N2CCC3(CCNCC3)CC2)nc1	-7.2%	-1.7	·	·	·
Cc1cc(N2CCOCC2)ccc1/C=C1\C(=O)NC(=O)N(c2ccccc2)C1=O	35.5µM*	0.0	-14.4%	?	?
CC(C)CCNC(=O)c1c(N)n(Cc2ccc3c(c2)OCO3)c2nc3ccccc3nc12	-10.7%	-33.3*	?	?	?
CCC(C=C[C@@H]1OC(=O)C=C[C@H]1C)=C[C@H](C)CC=CC(C)=C[C@@H](C)C(=O)[C@@H](C)[C@H](O)[C@@H](C)CC(C)=CC(=O)O	0.708µM*	-59.1*	-2.0%[2.34 µM]	4.7%[2.34 µM]	2.9%[2.31 µM]
CCc1ccc(N2C(=O)NC(=O)/C(=C\c3cc(C)n(-c4cc(C(=O)O)cc(C(=O)O)c4)c3C)C2=O)cc1	-6.9%	5.9	·	·	·
CCOC(=O)/C=C(C)/C=C/CC(C)CCCC(C)C (centres undefined)	-1.4%	·	·	·	·
CN1CCC(n2nccc2N)CC1	-1.2%	2.1	-4.3%	-2.5%	-7.4%
NC(N)=NCCC[C@@H](N)C(=O)O	?	0.3	-2.0%	-2.8%	6.0%
Cc1ccc(C=C2C(Cl)=C(Cl)C(Cl)=C2Cl)cc1	?	1.1	?	?	15.8µM*
NNc1ccccc1	-14.1%	-0.5	1.8%	5.8%	-1.6%
Cc1cc(N2CCCCC2)nc2ccc(NC(=O)/C=C/c3ccc(OC(C)C)cc3)cc12	·	·	8.91µM*[quencher]	5.1%	2.82µM*
COc1ccc(OC)c(N2C(=O)CC(=O)NC2=O)c1	2.8%	0.1	·	·	·
CN1C(=O)C(=Cc2ccccc2OCc2ccc(Cl)cc2)C(=O)N(C)C1=O	50.1µM*	-0.4	-6.5%	-0.6%	?
Cc1ccc(N2C(=O)/C(=C/c3ccc(CN(CCC#N)S(C)(=O)=O)o3)C(=O)NC2=S)cc1C	22.4µM*	0.7	-25.7%	?	17.8µM*
O=C1NC(=O)N(Cc2ccccc2)C(=O)/C1=C\C=C\c1ccco1	-25.9%	1.1	-21.5%	?	14.1µM*
C[N+]1(C)[C@@H]2CC[C@H]1CC(OC(=O)[C@@H](CO)c1ccccc1)C2 (some centres undefined)	39.8µM*!	-0.2	·	·	·
Cc1cc(C=C2C(=O)NC(=O)NC2=O)c(C)n1-c1cccnc1	-13.1%	2.4	-3.5%	-7.5%	-12.6%
CN1/C(=C\C=Nc2ccccc2)C(C)(C)c2ccccc21	79.4µM*	-8.7	?	-11.9%	?
CCOc1cncc(/C=C/CCNC)c1	-9.9%	3.0	·	·	·
COC(=O)C1=CO[C@@H](C)[C@@H]2CN3CCc4c([nH]c5cc(OC)ccc45)[C@@H]3C[C@H]12	-3.1%	-28.0	?	-7.9%	22.4µM*
CN1C(=O)NC(=O)/C(=C\C=C\c2ccccc2[N+](=O)[O-])C1=O	17.8µM*	-0.7	-21.8%	?	25.1µM*
Oc1ccc2[nH]cc(CCCCN3CC=C(c4ccccc4)CC3)c2c1	3.8%	-1.1	-27.9%	2.6%	?
C#C[C@@]1(O)CC[C@@H]2[C@@H]3CCC4=CC(=O)CC[C@@]4(C)[C@H]3CC[C@]21C	-3.3%	2.1	·	·	·
O=C(O)Cc1ccccc1	2.1%	2.0	3.5%	0.5%	3.6%
CC1OC(O[C@H]2C[C@@H](O)[C@]3(CO)[C@@H]4C(CC[C@]3(O)C2)[C@@]2(O)CC[C@H](C3=CC(=O)OC3)[C@@]2(C)C[C@H]4O)C(O)C(O)C1O (some centres undefined)	11.9%	·	0.3%	1.8%	5.9%
CC(=O)C1CCC2C3CCC4=CC(=O)CC[C@@]4(C)C3CC[C@]12C (some centres undefined)	-14.8%	2.0	-9.0%	8.4%	?
